Results published in PubChem BioAssay (NCATS).
Inconclusive results are not listed. The source made the active and inactive calls. Unless noted, the call rests on the fitted dose curve; in most records, active means well fitted curve in the direction sought with a large enough effect; inconclusive means small, poorly fitted or top-dose-only effect, or another doubt; inactive means no such curve, though single readings can be large; an effect the other way counts as inactive or inconclusive.

Columns and labels:
[1] = molecular target: ATP-dependent 6-phosphofructokinase (Trypanosoma brucei brucei) (UniProt O15648); test: qHTS Assay to Find Inhibitors of T. brucei phosphofructokinase: hit validation (AID 492961);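 further: luminescence reports ADP formed as PFK phosphorylates fructose-6-phosphate with ATP; series mostly up to about 51 µM; on the % scale 0 is the no-effect control and ±100 the full control effect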
Summary of the method: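 Compounds titrated; %activity normalized to 0x and 1x enzyme controls, curve-fitted. Readout: ADP-Glo luminescence after 45 min room-temperature reaction of 1.25 nM PFK, 0.1 mM ATP, 0.5 mM F6P, pH 8.0.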

[2] = molecular target: Ubiquitin carboxyl-terminal hydrolase 1 (Homo sapiens) (UniProt O94782); test: Inhibitors of USP1/UAF1: Pilot qHTS (AID 504865);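 further: rhodamine fluorescence freed from ubiquitin-rhodamine substrate followed over time; top concentration of the series differs between compounds; on the % scale 0 is the no-effect control and ±100 the full control effect; nearly all actives have a fitted effect of over 35% in size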
Summary of the method: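 In 50mM HEPES pH 7.8 containing 0.5mM EDTA, 1mM TCEP, 0.1 mg/ml BSA and 0.01% Tween-20, 1nM USP1/UAF1 is exposed to compound for 15 min, then Ub-Rho (150nM final) is added and fluorescence is read over time.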

[3] = qHTS Assay for Identification of Small Molecule Inducers of Hypoxia Response (AID 2120; active means well fitted curve in the direction sought with a large enough effect in the signal ratio, with a control signal flat, not every such curve was filed as active; the % refers to the signal ratio; further: 0% is about no effect)
Summary of the method: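 HRE-bla ME-180, 2500 cells/well, 0.5% dialyzed FBS medium; cpd titration, 17 h 37 degrees C; CCF4 2.5 h RT; Ex 405, Em 460/530 ratio -> %Activity, AC50.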

[4] = qHTS for differential inhibitors of proliferation of Plasmodium falciparum line Dd2 (AID 1882);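 further: series mostly up to about 29 µM; compound exposure of 72 h on infected erythrocytes; plate controls were DMSO vehicle for no effect and 0.29 µM artemisinin for full effect; nearly all actives have a fitted effect of over 65% in size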
Summary of the method: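 RBC culture, 0.3% parasitemia / 2.5% Hct final; cpd added by pin tool in DMSO; 72 h, 37 C, 5% CO2; lysis buffer + SYBR Green I, o/n RT dark; FI 485/535; norm. to artemisinin 0.29 uM and DMSO.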

[5] = qHTS for differential inhibitors of proliferation of Plasmodium falciparum line W2 (AID 1883);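 further: parasites grown with compound for 72 h before lysis and staining; 0% = vehicle wells and -100% = control inhibitor wells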
[6] = qHTS for differential inhibitors of proliferation of Plasmodium falciparum line HB3 (AID 1886);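 further: parasites grown with compound for 72 h before SYBR Green readout; plate controls were vehicle for no effect and reference inhibitor for full effect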
[7] = molecular target: Ferritin light chain (Equus caballus) (UniProt P02791); test: qHTS Validation Assay for Identification of Novel General Anesthetics (AID 2323); further: series mostly up to about 77 µM; on the % scale 0 is the no-effect control and ±100 the full control effect
Summary of the method: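 Fluorescence at 535 nm (excitation 380 nm) reported loss of 1-AMA binding to horse-spleen apoferritin (10 uM) in PBS with 50% saturated 1-aminoanthracene, after 10 min room-temperature incubation with compound; values from Hill fits of normalized response.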

[8] = molecular target: ATP-dependent DNA helicase Q1 (Homo sapiens) (UniProt P46063); test: qHTS Validation Assay for Inhibitors of RecQ-Like Dna Helicase 1 (RECQ1) (AID 2353);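 further: plate controls were DMSO vehicle for no effect and enzyme-free control for full effect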
Summary of the method: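 RECQ1T1 50 nM; forked duplex (20 bp + 30-nt ss tails) 200 nM, ATP 2 mM final; pH 8.0, 2 mM MgCl2, 2.5 ug/ml poly(dI-dC); 15 min compound preincubation; discontinuous kinetic read over 2 h at RT.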

[9] = Validation screen for small molecules that induce DNA re-replication in MCF 10A normal breast cells (AID 463097); further: 0% is about no effect; nearly all actives have a fitted effect of over 60% in size
Summary of the method: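 Image-based qHTS: normal breast cells are incubated with compound for 48 hr, stained with Hoechst, and scanned for total nuclear fluorescence. Compounds raising the fraction of nuclei with elevated DNA content count as re-replication inducers.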

[10] = Quantitative high throughput screen for delayed death inhibitors of the malarial parasite plastid, 96 hour incubation (AID 488745); further: series mostly up to about 29 µM; on the % scale 0 is the no-effect control and ±100 the full control effect; nearly all actives have a fitted effect of over 70% in size
Summary of the method: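 Two-generation (96 h) exposure of luciferase-reporter P. falciparum in erythrocytes, 2% hematocrit, 0.1% parasitemia final, 37 C, 5% CO2, RPMI 1640 with 0.5% Albumax. Growth inhibition scored by reduced luminescence.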

[11] = Quantitative high throughput screen for delayed death inhibitors of the malarial parasite plastid, 48 hour incubation (AID 488752); further: on the % scale 0 is the no-effect control and ±100 the full control effect; nearly all actives have a fitted effect of over 65% in size
Summary of the method: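 Cultures: infected erythrocytes at final 2% hematocrit and 0.1% parasitemia in Albumax-supplemented RPMI. Parasites express integrated firefly luciferase. Incubation with compound lasts 48 h before luminescent detection of remaining reporter activity.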

[12] = molecular target: M-phase phosphoprotein 8 (Homo sapiens) (UniProt Q99549); test: qHTS Validation Assay for Inhibitors for MPP8 Chromodomain Interactions with Methylated Histone Tails (AID 488949);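 further: 50 nM MPP8 with 50 nM peptide preformed then compounds added for 30 min; AlphaScreen signal from MPP8 chromodomain bound to biotinylated H3K9me3 peptide; top concentration of the series differs between compounds; on the % scale 0 is the no-effect control and ±100 the full control effect; nearly all actives have a fitted effect of over 55% in size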
Summary of the method: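 50 nM MPP8 + 50 nM b-H3K9me3 peptide, PBS pH 7.4/0.01% Tween-20, 30 min RT; + cpd 30 min RT; + AlphaScreen donor/Ni-chelate acceptor beads 10 ug/mL final, 30 min dark; luminescence read.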

[13] = molecular target: Transient receptor potential cation channel subfamily V member 1 (Homo sapiens) (UniProt Q8NER1); test: HTS Assay for Compounds that Act as Enhancers of the Vanilloid Receptor 1 (AID 488979); further: 0% is about no effect
Summary of the method: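 TRPV1 cells loaded with Fluo-8 calcium dye; compound added and Ca2+ signal (ex 480/em 520 nm) followed 3 min, then capsaicin at EC20 added and read 2 more min to detect enhancement.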

[14] = molecular target: Thyrotropin receptor (Homo sapiens) (UniProt P16473); test: qHTS Assay for Antagonists of the Thyroid Stimulating Hormone Receptor (AID 488980); further: series mostly up to about 58 µM; 0% is about no effect
Summary of the method: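 Readout is cAMP by HTRF competition between cellular cAMP and cAMP-d2 for a cryptate-labelled antibody. Antagonism was assessed in TSHR-transfected HEK293 cells stimulated with 4 nM TSH (EC80, final) in the presence of RO 20-1724.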

[15] = molecular target: Thyrotropin-releasing hormone receptor (Homo sapiens) (UniProt P34981); test: qHTS for Small Molecule Agonists and Allosteric Enhancers of Human TRH Receptor: Validation Screen for Agonists (AID 493127;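 active means calcium activation more than 3 SD above the typical response in the agonist read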;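 further: intracellular calcium rise by fluo-8 fluorescence before TRH EC20 addition; 0% is about no effect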); details: TRH receptor agonist cell assay; at 2 µM; hits give high values
Summary of the method: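 Kinetic fluorescence assay of agonist-induced calcium release: overnight-plated TRHR cells, room-temperature fluo-8 loading, baseline then compound addition with per-second reads.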

[16] = molecular target: Galactokinase (Homo sapiens) (UniProt P51570); test: qHTS Validation Assay for Inhibitors of Human Galactokinase (GALK) (AID 493189); further: 0% is about no effect
Summary of the method: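 5 nM GALK / 100 uM galactose / 35 uM ATP, 20 mM HEPES pH8.0, 5 mM MgCl2, 60 mM NaCl, 1 mM DTT, 0.01% BSA (final). RT 1 h; Kinase-Glo Plus luminescence.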

[17] = Validation screen for small molecules that induce DNA re-replication in SW480 colon adenocarcinoma cells (AID 504364); further: 0% is about no effect
Summary of the method: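 Hoechst-stained SW480 nuclei, imaged at 405 nm excitation after 48 hr compound exposure, were counted for elevated DNA content as the re-replication signal.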

[18] = molecular target: Estrogen receptor (Homo sapiens) (UniProt P03372); test: qHTS assay for small molecule antagonists of estrogen receptor alpha signaling (AID 588513; active means well fitted curve in the direction sought with a large enough effect in the signal ratio, with a control signal flat, not every such curve was filed as active; the % refers to the signal ratio; further: on the % scale 0 is the no-effect control and ±100 the full control effect)
Summary of the method: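 Fluorescence from CCF4 substrate after 2 h at room temperature gave reporter activity; cells had been exposed to compound and 0.5nM 17-beta-estradiol for 18 h at 37 C. Hill-equation fitting yielded IC50 and maximal response.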

[19] = molecular target: Estrogen receptor (Homo sapiens) (UniProt P03372); test: qHTS assay for small molecule agonists of estrogen receptor alpha signaling (AID 588514; calls by dose curve;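 further: 0% = vehicle only and 100% = reference agonist; nearly all actives have a fitted effect of over 70% in size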)
Summary of the method: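 Fluorescence from CCF4 cleavage reports ER-alpha-driven beta-lactamase expression in HEK 293 cells treated 18 hrs at 37 C. Data normalized to 17-beta-estradiol (20 nM) and DMSO, fitted to Hill equation.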

Chain of Estrogen receptor (Homo sapiens) (P03372 whole entry, looked up): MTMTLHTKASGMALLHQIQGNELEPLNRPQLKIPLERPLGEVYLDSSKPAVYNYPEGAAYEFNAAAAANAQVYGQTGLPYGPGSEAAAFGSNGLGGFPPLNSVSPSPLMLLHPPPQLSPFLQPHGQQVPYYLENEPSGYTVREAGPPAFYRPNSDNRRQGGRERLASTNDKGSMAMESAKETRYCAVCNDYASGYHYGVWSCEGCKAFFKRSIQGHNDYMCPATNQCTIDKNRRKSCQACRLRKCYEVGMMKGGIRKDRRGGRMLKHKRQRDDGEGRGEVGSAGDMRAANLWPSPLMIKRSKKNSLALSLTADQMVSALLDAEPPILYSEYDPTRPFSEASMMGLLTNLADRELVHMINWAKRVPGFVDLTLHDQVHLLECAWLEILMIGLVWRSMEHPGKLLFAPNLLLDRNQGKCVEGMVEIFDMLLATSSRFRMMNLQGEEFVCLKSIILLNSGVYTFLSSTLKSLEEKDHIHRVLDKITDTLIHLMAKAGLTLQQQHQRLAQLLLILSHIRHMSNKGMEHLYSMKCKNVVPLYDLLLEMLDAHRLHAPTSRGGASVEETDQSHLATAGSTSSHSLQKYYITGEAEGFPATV
Chain of Ubiquitin carboxyl-terminal hydrolase 1 (Homo sapiens) (O94782 whole entry, looked up): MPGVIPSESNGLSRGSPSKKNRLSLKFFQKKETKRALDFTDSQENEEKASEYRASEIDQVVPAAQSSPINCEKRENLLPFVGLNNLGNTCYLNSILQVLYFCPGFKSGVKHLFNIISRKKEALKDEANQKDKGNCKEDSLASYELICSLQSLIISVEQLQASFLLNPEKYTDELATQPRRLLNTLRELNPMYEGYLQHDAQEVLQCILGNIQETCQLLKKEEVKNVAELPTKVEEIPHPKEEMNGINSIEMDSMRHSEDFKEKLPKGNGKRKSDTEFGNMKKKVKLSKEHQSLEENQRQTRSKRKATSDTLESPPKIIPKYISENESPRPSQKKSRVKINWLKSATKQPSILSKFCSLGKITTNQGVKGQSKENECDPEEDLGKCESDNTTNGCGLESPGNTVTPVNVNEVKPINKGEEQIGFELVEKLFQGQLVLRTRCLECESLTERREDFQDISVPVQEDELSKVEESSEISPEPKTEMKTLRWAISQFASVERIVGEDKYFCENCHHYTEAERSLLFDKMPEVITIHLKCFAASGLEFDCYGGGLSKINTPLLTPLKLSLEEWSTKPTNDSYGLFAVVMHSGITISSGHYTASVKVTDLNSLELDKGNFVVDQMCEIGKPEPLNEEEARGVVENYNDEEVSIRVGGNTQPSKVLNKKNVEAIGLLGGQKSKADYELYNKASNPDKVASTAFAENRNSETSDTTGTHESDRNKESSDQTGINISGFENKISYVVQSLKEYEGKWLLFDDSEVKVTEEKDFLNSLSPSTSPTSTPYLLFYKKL
Chain of ATP-dependent 6-phosphofructokinase (Trypanosoma brucei brucei) (O15648 whole entry, looked up): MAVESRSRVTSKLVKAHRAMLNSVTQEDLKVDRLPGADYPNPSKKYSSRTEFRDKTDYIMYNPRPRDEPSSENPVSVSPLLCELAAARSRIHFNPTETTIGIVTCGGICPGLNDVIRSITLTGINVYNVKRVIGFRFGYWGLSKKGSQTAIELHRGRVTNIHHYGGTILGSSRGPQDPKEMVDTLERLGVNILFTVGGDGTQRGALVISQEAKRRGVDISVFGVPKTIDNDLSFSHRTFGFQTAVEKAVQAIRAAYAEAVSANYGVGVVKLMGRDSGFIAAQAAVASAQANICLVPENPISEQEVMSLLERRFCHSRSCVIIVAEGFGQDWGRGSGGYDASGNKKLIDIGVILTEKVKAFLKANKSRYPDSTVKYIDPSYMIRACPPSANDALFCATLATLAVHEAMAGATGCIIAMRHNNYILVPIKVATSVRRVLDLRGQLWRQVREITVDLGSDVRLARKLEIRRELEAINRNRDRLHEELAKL
Chain of Ferritin light chain (Equus caballus) (P02791 2-175 limits assumed): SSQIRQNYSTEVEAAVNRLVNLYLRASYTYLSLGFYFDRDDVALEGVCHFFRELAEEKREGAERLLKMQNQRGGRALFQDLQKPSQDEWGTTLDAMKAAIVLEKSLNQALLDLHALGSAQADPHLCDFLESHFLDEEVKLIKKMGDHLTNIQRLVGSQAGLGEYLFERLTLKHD
Chain of M-phase phosphoprotein 8 (Homo sapiens) (Q99549 whole entry, looked up): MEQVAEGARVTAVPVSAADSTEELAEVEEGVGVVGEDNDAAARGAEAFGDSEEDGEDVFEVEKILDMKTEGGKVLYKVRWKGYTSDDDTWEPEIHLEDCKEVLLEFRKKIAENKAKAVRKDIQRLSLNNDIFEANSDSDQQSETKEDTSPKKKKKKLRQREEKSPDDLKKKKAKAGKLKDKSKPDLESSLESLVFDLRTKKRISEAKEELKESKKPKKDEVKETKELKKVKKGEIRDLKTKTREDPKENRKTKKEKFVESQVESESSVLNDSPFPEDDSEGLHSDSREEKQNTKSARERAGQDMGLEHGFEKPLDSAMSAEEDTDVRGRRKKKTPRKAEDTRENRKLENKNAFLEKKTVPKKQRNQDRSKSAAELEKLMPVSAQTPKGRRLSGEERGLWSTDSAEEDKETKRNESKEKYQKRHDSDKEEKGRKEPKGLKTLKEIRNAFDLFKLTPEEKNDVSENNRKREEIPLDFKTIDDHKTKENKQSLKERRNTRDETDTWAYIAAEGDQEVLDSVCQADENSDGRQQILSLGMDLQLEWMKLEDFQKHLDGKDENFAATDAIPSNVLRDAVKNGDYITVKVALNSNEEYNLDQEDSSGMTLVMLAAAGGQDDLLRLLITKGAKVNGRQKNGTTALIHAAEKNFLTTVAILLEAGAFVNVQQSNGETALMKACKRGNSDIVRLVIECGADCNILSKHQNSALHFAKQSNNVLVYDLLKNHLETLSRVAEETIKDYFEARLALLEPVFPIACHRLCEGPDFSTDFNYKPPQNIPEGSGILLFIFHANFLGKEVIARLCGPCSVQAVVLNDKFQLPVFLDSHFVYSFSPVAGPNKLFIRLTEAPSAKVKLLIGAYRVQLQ
Chain of Transient receptor potential cation channel subfamily V member 1 (Homo sapiens) (Q8NER1 whole entry, looked up): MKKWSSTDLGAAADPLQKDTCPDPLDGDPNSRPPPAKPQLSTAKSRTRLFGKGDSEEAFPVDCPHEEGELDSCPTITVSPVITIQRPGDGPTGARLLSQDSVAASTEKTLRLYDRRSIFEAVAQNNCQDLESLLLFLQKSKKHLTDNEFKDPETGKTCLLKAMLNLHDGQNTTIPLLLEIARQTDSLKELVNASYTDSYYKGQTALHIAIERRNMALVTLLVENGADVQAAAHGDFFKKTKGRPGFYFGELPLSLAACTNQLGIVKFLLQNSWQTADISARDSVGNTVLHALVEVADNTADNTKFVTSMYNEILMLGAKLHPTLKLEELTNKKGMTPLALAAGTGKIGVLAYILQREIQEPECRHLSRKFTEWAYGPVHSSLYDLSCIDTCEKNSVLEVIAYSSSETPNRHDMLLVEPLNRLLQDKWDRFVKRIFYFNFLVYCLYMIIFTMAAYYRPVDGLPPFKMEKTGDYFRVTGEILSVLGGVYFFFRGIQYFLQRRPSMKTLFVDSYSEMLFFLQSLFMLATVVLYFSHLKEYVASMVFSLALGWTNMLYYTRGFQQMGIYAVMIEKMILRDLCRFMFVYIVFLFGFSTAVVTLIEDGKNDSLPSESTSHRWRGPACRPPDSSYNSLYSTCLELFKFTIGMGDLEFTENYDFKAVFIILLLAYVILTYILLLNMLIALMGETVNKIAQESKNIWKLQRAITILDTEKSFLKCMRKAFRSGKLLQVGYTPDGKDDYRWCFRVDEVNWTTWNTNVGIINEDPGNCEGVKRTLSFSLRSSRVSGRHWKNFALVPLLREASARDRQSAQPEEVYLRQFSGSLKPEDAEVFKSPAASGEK
Chain of Galactokinase (Homo sapiens) (P51570 whole entry, looked up): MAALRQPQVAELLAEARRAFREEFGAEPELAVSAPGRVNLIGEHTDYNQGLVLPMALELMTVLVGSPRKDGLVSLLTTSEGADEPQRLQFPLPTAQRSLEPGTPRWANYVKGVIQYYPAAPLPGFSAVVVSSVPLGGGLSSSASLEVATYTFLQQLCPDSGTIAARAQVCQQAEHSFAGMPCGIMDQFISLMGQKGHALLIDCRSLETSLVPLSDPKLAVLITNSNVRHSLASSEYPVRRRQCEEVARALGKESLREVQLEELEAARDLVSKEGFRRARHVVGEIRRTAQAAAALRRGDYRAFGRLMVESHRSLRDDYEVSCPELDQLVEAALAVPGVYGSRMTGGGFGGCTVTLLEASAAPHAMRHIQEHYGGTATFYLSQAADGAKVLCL
Chain of Thyrotropin receptor (Homo sapiens) (P16473 whole entry, looked up): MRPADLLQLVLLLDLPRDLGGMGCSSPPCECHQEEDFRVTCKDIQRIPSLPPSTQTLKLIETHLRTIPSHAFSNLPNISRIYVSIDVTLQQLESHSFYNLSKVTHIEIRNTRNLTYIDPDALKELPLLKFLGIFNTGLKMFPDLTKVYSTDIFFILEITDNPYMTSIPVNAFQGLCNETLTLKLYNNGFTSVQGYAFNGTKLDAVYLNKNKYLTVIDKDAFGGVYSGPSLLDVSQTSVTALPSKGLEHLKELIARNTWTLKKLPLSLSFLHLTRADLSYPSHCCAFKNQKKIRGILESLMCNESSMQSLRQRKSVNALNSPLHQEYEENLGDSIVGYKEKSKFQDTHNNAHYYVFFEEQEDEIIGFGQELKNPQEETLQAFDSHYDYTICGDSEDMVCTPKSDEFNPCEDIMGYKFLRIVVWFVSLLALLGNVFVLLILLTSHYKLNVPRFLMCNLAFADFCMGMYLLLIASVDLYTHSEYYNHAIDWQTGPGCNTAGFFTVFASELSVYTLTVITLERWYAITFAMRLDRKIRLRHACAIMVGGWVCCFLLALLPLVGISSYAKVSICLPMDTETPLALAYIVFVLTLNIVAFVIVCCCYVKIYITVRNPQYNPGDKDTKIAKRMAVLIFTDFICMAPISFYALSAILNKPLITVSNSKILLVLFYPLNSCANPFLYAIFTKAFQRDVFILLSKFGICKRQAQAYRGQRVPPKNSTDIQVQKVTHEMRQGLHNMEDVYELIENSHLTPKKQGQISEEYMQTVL

CN(C/C=C/C#CC(C)(C)C)Cc1cccc2ccccc12
inactive: outcome [1]

CCOC(=O)c1cccnc1
inactive: outcome [1] | Potency [2]

C=CCNC(N)=S
inactive: outcome [3] | Potency [2]

CN1C(C)(C)CCCC1(C)C
inactive: outcome [4] | outcome [5] | outcome [6] | outcome [7] | outcome [8] | outcome [9] | outcome [10] | outcome [11] | outcome [12] | outcome [13] | outcome [14] | activation [15] 0.688% | outcome [16] | outcome [17] | Potency [2]

Cc1c(NC(C)C)c(=O)n(-c2ccccc2)n1C
inactive: outcome [1] | Potency [2]

CCCCCCCC(=O)OCC(COC(=O)CCCCCCC)OC(=O)CCCCCCC
inactive: outcome [3] | outcome [1] | Potency [2] | outcome [18] | outcome [19]

COc1ccccc1OC(=O)Oc1ccccc1OC
inactive: outcome [1]

CCCCCCCCCCC(CO)CCCCCCCC (stereo not given)
inactive: outcome [1]

O=S1(=O)OC(c2ccc(O)cc2)(c2ccc(O)cc2)c2ccccc21
inactive: outcome [1]

CC(=O)OCC(COC(C)=O)OC(C)=O
inactive: outcome [3] | outcome [1] | Potency [2]

CCCC(O)C(CC)CO (stereo not given)
inactive: outcome [3] | outcome [1] | Potency [2] | outcome [18] | outcome [19]

C[C@@H]1CCC[C@H](C)N1
inactive: outcome [1] | Potency [2]

CCCCCC(N)=O
inactive: outcome [3] | outcome [1] | Potency [2]

CC(=O)Nc1ccc(C(=O)O)cc1
inactive: outcome [3] | outcome [1] | Potency [2] | outcome [18] | outcome [19]

O=C(/C=C/c1ccccc1)OCc1ccccc1
inactive: outcome [1]

CC1CC(OC(=O)c2ccccc2O)CC(C)(C)C1 (stereo not given)
inactive: outcome [1] | Potency [2]

O=C1c2cccc(O)c2C(=O)c2c(O)cccc21
inactive: outcome [3] | Potency [2]

CC1CCN(CCCC(=O)c2ccc(F)cc2)CC1
inactive: outcome [1] | Potency [2]

CC(=O)Nc1cccc(O)c1
inactive: outcome [3] | Potency [2] | outcome [18] | outcome [19]

CC(=O)SC[C@@H](Cc1ccccc1)C(=O)NCC(=O)OCc1ccccc1
inactive: outcome [1]
